According to PubChem BioAssay AID493011 (Sanford-Burnham Center for Chemical Genomics, 2011):
Hit rate of the full screen: of about 330,000 compounds, about 1,400 (0.42%) were called active.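 The calls were made as follows: active = at least 40% inhibition at 20 µM here, with at most 30% in a related deaminase screen; inactive = the rest.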 The full list was thinned out, with actives kept by preference.

Molecular target: DNA dC->dU-editing enzyme APOBEC-3A (Homo sapiens) (UniProt P31941)
Test: blockers of A3A cytidine deamination on DNA – biochemical, FAM/TAMRA oligo cleavage fluorescence, selectivity assay for APOBEC3G inhibitor project, primary screen (AID 493011);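 also: plate controls were A3A with DMSO for no effect and wells lacking A3A enzyme for full effect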
Settings: recombinant A3A, FAM/TAMRA ssDNA deamination fluorescence; at 20 µM; stronger effect = higher value

Chain of DNA dC->dU-editing enzyme APOBEC-3A (Homo sapiens) (P31941 whole entry, looked up): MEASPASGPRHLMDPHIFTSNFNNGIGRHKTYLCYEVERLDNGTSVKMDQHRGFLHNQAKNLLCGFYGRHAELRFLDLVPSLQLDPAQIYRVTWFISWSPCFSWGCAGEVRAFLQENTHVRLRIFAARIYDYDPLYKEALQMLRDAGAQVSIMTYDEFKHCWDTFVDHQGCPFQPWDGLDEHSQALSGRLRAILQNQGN

| Compound | inhibition |
| --- | --- |
| COc1cc(OC)cc(C2(C#N)CCN(C)CC2)c1 | 3.94% (inactive) |
| O=C(c1cc(S(=O)(=O)N2CCOCC2)ccc1F)N1CCC2(CC1)OCCO2 | 4.32% (inactive) |
| O=C(O)CCn1cc(C=C2C(=O)NC(=S)NC2=O)c(-c2cccc(Br)c2)n1 | 40.8% (active) |
| CN(C)c1nc(N(C)C)nc(N(C#N)CCCl)n1 | -2.95% (inactive) |
| CNC(=O)O/N=C(\N)Cc1csc2ccccc12 | 1.51% (inactive) |
| CC[N+]1(C)CCCC(OC(=O)C(O)(c2ccccc2)c2ccccc2)C1 (stereo not given) | -0.37% (inactive) |
| CCN(CC)CCOC(=O)c1cc2cc(COC)ccc2o1 | 75.9% (active) |
| COC(=O)C1=C(c2cccc(OCc3ccccc3)c2)C[C@@H]2CC[C@H]1N2C(=O)NNCc1ccccc1 | -3.97% (inactive) |
| CC(=NC1CCN(Cc2ccccc2)CC1)c1c(O)n(C)c(=O)n(C)c1=O | 1.55% (inactive) |
| CC(=C1C(=O)c2ccccc2C1=O)N1CCN(CCN=Cc2c(O)n(C)c(=O)n(C)c2=O)CC1 | 1.68% (inactive) |
